Compounds without any hit were thinned out: in the full panel of roughly 83,000, 20% have a hit.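 Assay: single dose, 48 h. Readout: percent growth (0 = no net growth; negative = cell death). Active: <10.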 Active and inactive are the calls of the source.
Experiments:
Assay in all cases: NCI-60 one-dose screen, 48 h (100 = growth as untreated, 0 = no growth, -100 = all killed)
Conditions in all cases: 10 µM unless noted
[1] = test system: DU-145 prostate
[2] = test system: K-562 leukemia
[3] = test system: MALME-3M melanoma
[4] = test system: MDA-MB-231 breast
[5] = test system: RXF 393 renal
[6] = test system: SF-268 CNS
[7] = test system: SF-295 CNS
[8] = test system: SF-539 CNS
[9] = test system: UACC-257 melanoma
[10] = test system: M14 melanoma

Measured: growth

O=C(COc1ccc(NC(=O)Nc2ccc(Cl)c(Cl)c2)cc1)N=Nc1c(O)[nH]c2ccc(Br)cc12
active: [1] -30.1% | [2] 7.78% | [3] -85.4% | [4] -59.3% | [5] -54.3% | [6] 1.44% | [7] -68.3% | [8] -90.8% | [9] -76.5% | [10] -63.8%

Cc1cccc(-c2nc(Nc3cccc(S(N)(=O)=O)c3)c3ccccc3n2)c1
active: [4] -13.6% | [8] -9.93%
inactive: [1] 57.3% | [2] 10.2% | [3] 75% | [5] 29.2% | [6] 46.2% | [7] 20.2% | [9] 87% | [10] 54%

C=C1CCC2C3(C)COC(c4cccc(F)c4)OC3CCC2(C)C1C/C=C1/C(=O)OCC1O (stereo not given)
inactive: [2] 10.5% | [6] 67.9%
active: [1] 4.04% | [3] -41.9% | [4] -32.8% | [5] -70.5% | [7] 2.97% | [8] -72.5% | [9] -28.8% | [10] -40.7%

COc1cc(/C=C/C(=O)c2ccccc2)ccc1Oc1nc(Nc2ccc(F)cc2)nc(N(C)C)n1
inactive: [1] 53.7% | [3] 41.5% | [5] 39.4% | [6] 42.3% | [7] 26.5% | [9] 21.9% | [10] 38.7%
active: [2] 6.43% | [4] -4.47% | [8] -8.58%

Cn1cc(-c2cc3nc(-c4cn(C)c5ncc(Br)cc45)cc(N)n3n2)c2ccccc21
active: [2] -30% | [3] -85.2% | [4] -64.7% | [5] -74% | [7] -60.2% | [8] -90.2% | [9] -77.4% | [10] -72.6%
inactive: [1] 16.1% | [6] 11.8%

CC1(C)CC[C@]2(C(=O)Nc3ccc(F)cc3)CC[C@]3(C)C(=CCC4[C@@]5(C)C[C@@H](O)[C@H](O)[C@@](C)(CO)C5CC[C@]43C)C2C1 (stereo not given in full)
inactive: [1] 59.7% | [2] 18% | [3] 60.7% | [4] 27.8% | [6] 52.6% | [7] 26.1% | [8] 49.7% | [9] 27.7% | [10] 46.6%
active: [5] -6.8%

COc1c(F)ccc(C(=O)Nc2ccc3nc(NC(=O)C4CCCN(S(=O)(=O)c5ccc(Br)s5)C4)sc3c2)c1F (stereo not given)
inactive: [1] 88% | [2] 68.9% | [3] 88.9% | [4] 81.6% | [5] 36.1% | [6] 64.1% | [7] 69.3% | [8] 78% | [9] 88.7% | [10] 89.7%

CN(C)c1ccnc(CNCCSC2(c3ccc(C(F)(F)F)cc3)c3ccccc3CCc3ccccc32)c1
active: [1] -3.51% | [2] -16.3% | [3] -91.8% | [4] -54.6% | [5] -88.3% | [7] -96.9% | [8] -97.6% | [9] -59.8% | [10] -75.6%
inactive: [6] 14.1%

O=[N+]([O-])c1ccc(/C=C/c2nc3ccccc3n3c(=S)[nH]nc23)cc1
inactive: [1] 88% | [2] 70.5% | [3] 101% | [4] 85.9% | [5] 78.7% | [6] 80.1% | [7] 125% | [8] 98.4% | [9] 94.8% | [10] 84.4%

COc1ccc(C2=NN(C(C)=O)C(c3ccc(OCc4ccc(Cl)cc4)c(OC)c3)C2)cc1OC (stereo not given)
inactive: [1] 51.3% | [2] 31% | [3] 48.1% | [4] 69.6% | [5] 52.9% | [6] 47.1% | [7] 37.8% | [8] 63.8% | [9] 40.2% | [10] 54.2%

Cn1cc(-c2cc3nc(-c4cn(C)c5ncccc45)cc(N)n3n2)c2cc(Cl)ccc21
active: [1] -15% | [2] -51.3% | [3] -97.4% | [4] -96.2% | [5] -84.2% | [6] -45% | [7] -81.5% | [8] -98.5% | [9] -76.5% | [10] -90.8%

COc1ccc(NC(=O)Cn2c3c(sc2=O)[C@H]2[C@@H](O)[C@@H](O)[C@H](O)[C@@H]2CS3)cc1
inactive: [1] 109% | [2] 95.6% | [3] 102% | [4] 107% | [5] 114% | [6] 102% | [7] 105% | [8] 101% | [9] 102% | [10] 103%

CC(C)Sc1nc(NCCc2c[nH]c3ccccc23)c(C#N)c(-c2ccc(F)cc2)n1
active: [2] 9.31% | [5] -3.65%
inactive: [1] 40.6% | [3] 80.6% | [4] 11.2% | [6] 45.1% | [7] 49.4% | [8] 40.1% | [9] 90.2% | [10] 46.8%

CN(C)c1ccnc(CNCCSC2(c3ccccc3)c3ccccc3C=Cc3ccccc32)c1
active: [1] -26.1% | [2] -27.1% | [3] -93.4% | [4] -49.5% | [5] -36.6% | [6] -30.7% | [7] -70.5% | [8] -96.5% | [9] -66.3% | [10] -80.8%

COc1cc(C2CC(c3cc(OC)c(OC)c(OC)c3)=NN2C(C)=O)ccc1OCc1ccc(F)cc1 (stereo not given)
inactive: [1] 70.6% | [2] 28% | [3] 81.8% | [4] 61% | [5] 73.7% | [6] 72% | [7] 37.7% | [8] 61.9% | [9] 68.6% | [10] 59.9%

Nc1cccc(SCc2cc3ccccc3[nH]c2=O)c1
active: [2] 9.64%
inactive: [1] 58.7% | [3] 72% | [4] 57.2% | [5] 81.5% | [6] 47.7% | [7] 19.3% | [8] 59.9% | [9] 48.5% | [10] 20.5%

Cn1cc(-c2nc(N)nnc2-c2c[nH]c3ccc(Br)cc23)c2cccnc21
inactive: [1] 59.7% | [2] 24.5% | [3] 57% | [4] 63.1% | [5] 63.9% | [6] 66.7% | [7] 18.1% | [8] 20.1% | [9] 81.3% | [10] 33.9%

Cc1ccc(Cc2cnc(NC(=O)c3ccc(/C=C4\SC(=S)N(C)C4=O)cc3)s2)cc1
inactive: [1] 26.1% | [2] 23.3% | [3] 25.2% | [4] 41.4% | [5] 29.4% | [6] 38.6% | [8] 12.7% | [9] 30.4% | [10] 20.5%
active: [7] 8.52%

CC12CC[C@@H]3[C@]4(C)COC(c5cn[nH]c5-c5ccc(Br)cc5)O[C@@H]4CC[C@@]3(C)[C@@H]1CC(C1=CCOC1=O)O2 (stereo not given in full)
inactive: [1] 69.5% | [2] 19.4% | [3] 70.2% | [4] 66% | [5] 37% | [6] 50.1% | [7] 48.7% | [8] 69.9% | [9] 55.2% | [10] 38.8%

COc1cccc(-c2nc(Nc3ccc(S(N)(=O)=O)cc3)c3ccccc3n2)c1
active: [7] 2.4%
inactive: [1] 29.4% | [2] 10.3% | [3] 37.9% | [4] 13.3% | [5] 12.5% | [6] 33.7% | [8] 11.9% | [9] 68.4% | [10] 38.7%

COc1c(F)ccc(C(=O)Nc2ccc3nc(NC(=O)C4CCCN(S(=O)(=O)c5ccc(C(F)(F)F)cc5)C4)sc3c2)c1F (stereo not given)
inactive: [1] 88% | [2] 64.6% | [3] 89% | [4] 81.3% | [6] 68% | [7] 74.7% | [8] 68.4% | [9] 86.3% | [10] 79.3%
active: [5] 9.04%

O=C(CCN1C(=O)/C(=C/c2ccc(F)cc2)SC1=S)N1CCOCC1
inactive: [1] 35.8% | [2] 43% | [3] 46.1% | [4] 60.9% | [5] 47.7% | [6] 86.7% | [7] 104% | [8] 68.6% | [9] 52% | [10] 57.1%

CCS(=O)(=O)N1CCCC(C(=O)Nc2nc3ccc(NC(=O)c4ccc(F)c(OC)c4F)cc3s2)C1 (stereo not given)
inactive: [1] 77.2% | [2] 38.6% | [3] 67.9% | [4] 81.7% | [5] 26.9% | [6] 68.5% | [7] 48.8% | [8] 57.6% | [9] 37.4% | [10] 78.5%

COc1cc2oc(-c3cccc(NC(=O)[C@H](CC(N)=O)NC(=O)OC(C)(C)C)c3)cc(=O)c2c(OC)c1OC
inactive: [1] 97.1% | [2] 77.1% | [3] 107% | [4] 97.7% | [5] 69.4% | [6] 90.2% | [7] 103% | [8] 78% | [9] 112% | [10] 115%

COc1ccc(NC(=O)[C@H](C)N)cc1C(=O)Nc1cccc(C2CC(=O)c3c(cc(OC)c(OC)c3OC)O2)c1 (stereo not given in full)
inactive: [1] 86.6% | [2] 75.8% | [3] 105% | [4] 87.3% | [5] 92.8% | [6] 81.5% | [7] 119% | [8] 89.3% | [9] 107% | [10] 110%

COc1ccc(-c2nc3cc(C)ccc3n2CC(=O)N=Nc2c(O)[nH]c3ccc(OC)cc23)cc1
active: [1] 8.56% | [2] -28.5% | [3] -94.6% | [4] -76.3% | [5] -82.9% | [6] -8.44% | [7] -72.9% | [8] -99% | [9] -78% | [10] -83.2%

Source: PubChem BioAssay (NCI)
